Rows were chosen to be rich in hits. Some 19% of all compounds tested hit in one or more screens of this group.
DT40 TDP1 no CPT = qHTS for Inhibitors of human tyrosyl-DNA phosphodiesterase 1 (TDP1): qHTS in cells in absence of CPT. AID 686978, 2013. DT40 Tdp1-/- hTDP1 cells, no CPT, ATP luminescence, 48 h. Potency, µM (series often up to 46.2 µM), hits mostly inhibitors. 15% of 420,000 active; further: nearly all actives have a fitted effect of over 55% in size
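Seeded 400 DT40-hTDP1 cells/well (vehicle DMSO, no 20 nM CPT); pinned compounds; ≥48 hr at 37 °C; CellTiter-Glo luminescence as viability measure.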
IL-1B inflam inh = qHTS for Inhibitors of Inflammasome Signaling: IL-1-beta AlphaLISA Primary Screen; THP-1 LPS/ATP IL-1B secretion, AlphaLISA, 16 h; stronger effect = lower value; activity change, % at 57.5 µM; 4.7% of 360,000 active; AID 743279, 2014; in the data active means activity change below about -50%; inconclusive means mostly about -30% to -49%
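THP-1 cells pretreated 1 hr with compounds (up to 57.5 uM final), then stimulated with LPS (250 ng/mL final) plus ATP (1.25 mM final); secreted IL-1B measured by AlphaLISA after 16 hr, decreased signal indicating inhibition.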
ELG1 repair inh = qHTS screen for small molecules that inhibit ELG1-dependent DNA repair in human embryonic kidney (HEK293T) cells expressing luciferase-tagged ELG1. Potency, µM (series often up to 46.1 µM), hits mostly inhibitors. AID 504467, 2011. 2.3% of 330,000 active. HEK293T ELG1-luciferase reporter, luminescence, 16 h; DNA damage induced by 5-fluorouridine; further: nearly all actives have a fitted effect of over 55% in size
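Step one: seed 2,000 cells per well. Step two: pin-transfer compound or DMSO alongside 5-fluorouridine. Step three: incubate 16 hr, 37 °C, 5% CO2. Step four: add ONE-Glo, wait 30 min, read luminescence.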
TDP1 cell CPT = qHTS for Inhibitors of human tyrosyl-DNA phosphodiesterase 1 (TDP1): qHTS in cells in presence of CPT; chicken DT40 Tdp1-/-;hTDP1 cells + 20 nM CPT, ATP luminescence, 48 h; Potency, µM (series often up to 46.2 µM), actives largely listed as inhibitors; 12% of 420,000 active; further: nearly all actives have a fitted effect of over 55% in size
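Chicken DT40 Tdp1-/- cells complemented with human TDP1, 400 cells/well, exposed to compounds plus 20 nM camptothecin for at least 48 h at 37 C; viability read as ATP content by CellTiter-Glo luminescence.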
HT1080 IDH1KD tx = qHTS for induction of synthetic lethality in tumor cells producing 2HG: qHTS for the HT-1080-IDH1KD cell line | AID 686971, 2013 | 2% of 360,000 active | Potency, µM (highest dose often 46.1 µM), most hits filed as cytotoxic | HT-1080 IDH1 knockdown viability, ATP luminescence, 48 h
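In this qHTS, HT-1080 cells depleted of IDH1 are exposed for 48 h at 37 °C to compound titrations. Toxicity is scored from CellTiter-Glo luminescence, with DMSO as full viability and medium alone as none.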
HT1080NT lethal = qHTS for induction of synthetic lethality in tumor cells producing 2HG: qHTS for the HT-1080-NT fibrosarcoma cell line; HT-1080-NT fibrosarcoma viability, CellTiter-Glo ATP luminescence, 48 h; Potency, µM (series often up to 46.1 µM), actives largely listed as cytotoxic; 1.6% of 360,000 active;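 further: NT is the 2HG producing partner of a matched IDH1 knockdown line; nearly all actives have a fitted effect of over 55% in size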
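A 48-hour cytotoxicity screen used HT-1080-NT cells plated 2 hours before compound delivery. ATP-based CellTiter-Glo luminescence measured viability, normalized to DMSO and no-cell controls.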
Each line names hits and unclear results; the compound was inactive in the other large screens. Unless noted, the call rests on the fitted dose curve; in most records, active means well fitted curve in the direction sought with a large enough effect; inconclusive means small, poorly fitted or top-dose-only effect, or another doubt; inactive means no such curve, though single readings can be large; an effect the other way counts as inactive or inconclusive.

NC(C(=O)O)c1cc(O)c(Cl)c(O)c1 (configuration not stated)	none (no result: IL-1B inflam inh, ELG1 repair inh, HT1080 IDH1KD tx, HT1080NT lethal)
CCOC(=O)c1c(NC(=O)CN2C(=O)NC3(CCCCC3C)C2=O)sc(C)c1C (configuration not stated)	DT40 TDP1 no CPT 20.6µM, ELG1 repair inh inconclusive, TDP1 cell CPT 20.6µM
Cc1ccc(NC(=O)c2ccco2)c(NC(=O)COc2ccccc2)c1	none
CCN(C(=O)CSc1nc2nc(C)cc(C)n2n1)c1cccc(C)c1	none
COc1ccc(-n2cc(C(=O)c3cc4ccccc4oc3=O)c(C(C)=O)n2)cc1	DT40 TDP1 no CPT inconclusive, IL-1B inflam inh inconclusive, TDP1 cell CPT 23.1µM
CCNC(COC(=O)c1ccc([N+](=O)[O-])cc1)C1CCCCC1 (configuration not stated)	DT40 TDP1 no CPT inconclusive, TDP1 cell CPT inconclusive (no result: ELG1 repair inh)
CCCC(C)C(=O)Nc1nc(C)c(-c2csc(Nc3cc(OC)ccc3OC)n2)s1 (configuration not stated)	DT40 TDP1 no CPT 6.5µM, ELG1 repair inh 18µM, TDP1 cell CPT 4.6µM
Cc1c(NC(=O)COC(=O)c2cc(-c3cccc4ccccc34)nc3ccccc23)c(=O)n(-c2ccccc2)n1C	ELG1 repair inh inconclusive, TDP1 cell CPT inconclusive
O=C(N/C(=C/c1ccc(Cl)cc1)c1nc2ccccc2[nH]1)c1ccco1	TDP1 cell CPT inconclusive
O=C(N/N=C/c1ccc(Cl)c([N+](=O)[O-])c1)c1cc(-c2ccccc2)nc2ccccc12	DT40 TDP1 no CPT 7.31µM, ELG1 repair inh inconclusive, TDP1 cell CPT 6.51µM
COc1ccc(C(C#N)CC(=O)c2ccc(OC)c(OCc3ccccc3)c2)cc1OC (configuration not stated)	DT40 TDP1 no CPT 21µM, TDP1 cell CPT 15µM (no result: ELG1 repair inh)
CCCSc1nc(-c2ccc(OC)cc2)cc(-c2ccccc2OC)c1C#N	DT40 TDP1 no CPT 18.4µM, TDP1 cell CPT inconclusive (no result: IL-1B inflam inh, ELG1 repair inh, HT1080 IDH1KD tx, HT1080NT lethal)
CCC1NC(=O)c2cc3ccccc3cc2-n2c1nc1cc(OC)c(OC)cc1c2=O (configuration not stated)	DT40 TDP1 no CPT inconclusive, TDP1 cell CPT inconclusive (no result: ELG1 repair inh)
CN(c1ccc(OCC(=O)OCC(=O)NCc2ccco2)cc1)S(=O)(=O)c1ccc2ccccc2c1	none
OCCNCC12CC3CC(CC(C3)C1)C2	none
CC1CC(C)CN(CCCNC(=O)C2CCCN(S(=O)(=O)N3CC(C)CC(C)C3)C2)C1 (configuration not stated)	none
CCCCCc1ccc(OCCCC[n+]2ccccc2)c(CCCCC)c1	DT40 TDP1 no CPT 2.6µM, IL-1B inflam inh -93, ELG1 repair inh 13µM, TDP1 cell CPT 2.6µM, HT1080 IDH1KD tx 8.2µM, HT1080NT lethal 23µM
CCOC(=O)c1cc(OC(C)=O)c2ccc(OC)c(OC)c2c1	DT40 TDP1 no CPT 23.1µM, TDP1 cell CPT inconclusive, HT1080NT lethal inconclusive (no result: ELG1 repair inh)
CC(=O)Nc1cccc(-c2ccnc3c2CC(C(=O)Nc2ccc(Cl)cc2)O3)c1 (configuration not stated)	DT40 TDP1 no CPT 16µM, IL-1B inflam inh inconclusive, TDP1 cell CPT 16µM, HT1080 IDH1KD tx 21µM, HT1080NT lethal inconclusive (no result: ELG1 repair inh)
COc1ccc2cc3cc(C(=O)Nc4cc(C)c(Cl)cc4OC)oc3nc2c1	DT40 TDP1 no CPT inconclusive (no result: IL-1B inflam inh, ELG1 repair inh, HT1080 IDH1KD tx, HT1080NT lethal)
COc1ccccc1NC(=O)CN(Cc1ccco1)C(=O)c1ccc(-n2nc(C)cc2C)cc1	DT40 TDP1 no CPT 16µM, ELG1 repair inh 23µM, TDP1 cell CPT inconclusive
CC(NC(=O)CCc1nc2cc(S(=O)(=O)N3CCOCC3)ccc2n1C)c1ccc(S(N)(=O)=O)cc1 (configuration not stated)	none
Cc1cccc(C)c1NC(=O)CNC(=O)c1ccccc1	none
C=CCNCC(=O)Nc1sc2c(c1C(=O)Nc1ccc(OC)cc1OC)CCC2	DT40 TDP1 no CPT inconclusive, ELG1 repair inh 21µM, TDP1 cell CPT inconclusive
CCn1cc(C(=O)O)c(=O)c2cc(F)c(N3CCN(S(=O)(=O)c4ccc(NC(=O)OC)cc4)CC3)cc21	DT40 TDP1 no CPT 18µM, TDP1 cell CPT 18µM
COc1ccc(NC(=O)C2(C)CCCN2C(=O)C(C)C)cc1OC (configuration not stated)	none (no result: ELG1 repair inh)
CC1CN(c2sc(S(C)(=O)=O)nc2S(=O)(=O)c2ccc(Cl)cc2)CC(C)O1 (configuration not stated)	IL-1B inflam inh -64, TDP1 cell CPT inconclusive
Cc1onc(-c2ccccc2Cl)c1C(=O)N/N=C(\N)COc1ccc(Cl)cc1	DT40 TDP1 no CPT 13µM, TDP1 cell CPT 23.1µM, HT1080 IDH1KD tx inconclusive
CC(CC12CC3CC(CC(C3)C1)C2)NCc1ccccc1O (configuration not stated)	DT40 TDP1 no CPT 16.4µM, IL-1B inflam inh -85.1, TDP1 cell CPT 14.6µM
CCOC(=O)/C=C1\SCC(=O)N1CC(=O)Nc1cc(S(=O)(=O)N(C)C)ccc1C	none
COC(=O)/C(C#N)=C/c1ccc(-c2ccc(S(N)(=O)=O)cc2)o1	IL-1B inflam inh -74.2
COc1cc2c(cc1OC)C(c1cccs1)N(C(=O)c1cccc(S(=O)(=O)N(C)C)c1)CC2 (configuration not stated)	DT40 TDP1 no CPT inconclusive, TDP1 cell CPT 23µM
CCCCCc1ccc(OCCCC[n+]2cccc(C)c2)c(CCCCC)c1	DT40 TDP1 no CPT 1.2µM, IL-1B inflam inh -96, TDP1 cell CPT 2.3µM, HT1080 IDH1KD tx 4.1µM, HT1080NT lethal 4.1µM
COc1ccc(-c2csc(N(C)C(=O)c3cccs3)n2)cc1	IL-1B inflam inh -59.6, ELG1 repair inh inconclusive
